Laboratory results reported in the supplement of paper PMC10849652.
The full data set covers some 8,800 targets. This sample favours those with a hit. About 0.5% of all pairs of compound and target were hits.

Chain of UniProt Q709C8 (Q709C8 whole entry, looked up): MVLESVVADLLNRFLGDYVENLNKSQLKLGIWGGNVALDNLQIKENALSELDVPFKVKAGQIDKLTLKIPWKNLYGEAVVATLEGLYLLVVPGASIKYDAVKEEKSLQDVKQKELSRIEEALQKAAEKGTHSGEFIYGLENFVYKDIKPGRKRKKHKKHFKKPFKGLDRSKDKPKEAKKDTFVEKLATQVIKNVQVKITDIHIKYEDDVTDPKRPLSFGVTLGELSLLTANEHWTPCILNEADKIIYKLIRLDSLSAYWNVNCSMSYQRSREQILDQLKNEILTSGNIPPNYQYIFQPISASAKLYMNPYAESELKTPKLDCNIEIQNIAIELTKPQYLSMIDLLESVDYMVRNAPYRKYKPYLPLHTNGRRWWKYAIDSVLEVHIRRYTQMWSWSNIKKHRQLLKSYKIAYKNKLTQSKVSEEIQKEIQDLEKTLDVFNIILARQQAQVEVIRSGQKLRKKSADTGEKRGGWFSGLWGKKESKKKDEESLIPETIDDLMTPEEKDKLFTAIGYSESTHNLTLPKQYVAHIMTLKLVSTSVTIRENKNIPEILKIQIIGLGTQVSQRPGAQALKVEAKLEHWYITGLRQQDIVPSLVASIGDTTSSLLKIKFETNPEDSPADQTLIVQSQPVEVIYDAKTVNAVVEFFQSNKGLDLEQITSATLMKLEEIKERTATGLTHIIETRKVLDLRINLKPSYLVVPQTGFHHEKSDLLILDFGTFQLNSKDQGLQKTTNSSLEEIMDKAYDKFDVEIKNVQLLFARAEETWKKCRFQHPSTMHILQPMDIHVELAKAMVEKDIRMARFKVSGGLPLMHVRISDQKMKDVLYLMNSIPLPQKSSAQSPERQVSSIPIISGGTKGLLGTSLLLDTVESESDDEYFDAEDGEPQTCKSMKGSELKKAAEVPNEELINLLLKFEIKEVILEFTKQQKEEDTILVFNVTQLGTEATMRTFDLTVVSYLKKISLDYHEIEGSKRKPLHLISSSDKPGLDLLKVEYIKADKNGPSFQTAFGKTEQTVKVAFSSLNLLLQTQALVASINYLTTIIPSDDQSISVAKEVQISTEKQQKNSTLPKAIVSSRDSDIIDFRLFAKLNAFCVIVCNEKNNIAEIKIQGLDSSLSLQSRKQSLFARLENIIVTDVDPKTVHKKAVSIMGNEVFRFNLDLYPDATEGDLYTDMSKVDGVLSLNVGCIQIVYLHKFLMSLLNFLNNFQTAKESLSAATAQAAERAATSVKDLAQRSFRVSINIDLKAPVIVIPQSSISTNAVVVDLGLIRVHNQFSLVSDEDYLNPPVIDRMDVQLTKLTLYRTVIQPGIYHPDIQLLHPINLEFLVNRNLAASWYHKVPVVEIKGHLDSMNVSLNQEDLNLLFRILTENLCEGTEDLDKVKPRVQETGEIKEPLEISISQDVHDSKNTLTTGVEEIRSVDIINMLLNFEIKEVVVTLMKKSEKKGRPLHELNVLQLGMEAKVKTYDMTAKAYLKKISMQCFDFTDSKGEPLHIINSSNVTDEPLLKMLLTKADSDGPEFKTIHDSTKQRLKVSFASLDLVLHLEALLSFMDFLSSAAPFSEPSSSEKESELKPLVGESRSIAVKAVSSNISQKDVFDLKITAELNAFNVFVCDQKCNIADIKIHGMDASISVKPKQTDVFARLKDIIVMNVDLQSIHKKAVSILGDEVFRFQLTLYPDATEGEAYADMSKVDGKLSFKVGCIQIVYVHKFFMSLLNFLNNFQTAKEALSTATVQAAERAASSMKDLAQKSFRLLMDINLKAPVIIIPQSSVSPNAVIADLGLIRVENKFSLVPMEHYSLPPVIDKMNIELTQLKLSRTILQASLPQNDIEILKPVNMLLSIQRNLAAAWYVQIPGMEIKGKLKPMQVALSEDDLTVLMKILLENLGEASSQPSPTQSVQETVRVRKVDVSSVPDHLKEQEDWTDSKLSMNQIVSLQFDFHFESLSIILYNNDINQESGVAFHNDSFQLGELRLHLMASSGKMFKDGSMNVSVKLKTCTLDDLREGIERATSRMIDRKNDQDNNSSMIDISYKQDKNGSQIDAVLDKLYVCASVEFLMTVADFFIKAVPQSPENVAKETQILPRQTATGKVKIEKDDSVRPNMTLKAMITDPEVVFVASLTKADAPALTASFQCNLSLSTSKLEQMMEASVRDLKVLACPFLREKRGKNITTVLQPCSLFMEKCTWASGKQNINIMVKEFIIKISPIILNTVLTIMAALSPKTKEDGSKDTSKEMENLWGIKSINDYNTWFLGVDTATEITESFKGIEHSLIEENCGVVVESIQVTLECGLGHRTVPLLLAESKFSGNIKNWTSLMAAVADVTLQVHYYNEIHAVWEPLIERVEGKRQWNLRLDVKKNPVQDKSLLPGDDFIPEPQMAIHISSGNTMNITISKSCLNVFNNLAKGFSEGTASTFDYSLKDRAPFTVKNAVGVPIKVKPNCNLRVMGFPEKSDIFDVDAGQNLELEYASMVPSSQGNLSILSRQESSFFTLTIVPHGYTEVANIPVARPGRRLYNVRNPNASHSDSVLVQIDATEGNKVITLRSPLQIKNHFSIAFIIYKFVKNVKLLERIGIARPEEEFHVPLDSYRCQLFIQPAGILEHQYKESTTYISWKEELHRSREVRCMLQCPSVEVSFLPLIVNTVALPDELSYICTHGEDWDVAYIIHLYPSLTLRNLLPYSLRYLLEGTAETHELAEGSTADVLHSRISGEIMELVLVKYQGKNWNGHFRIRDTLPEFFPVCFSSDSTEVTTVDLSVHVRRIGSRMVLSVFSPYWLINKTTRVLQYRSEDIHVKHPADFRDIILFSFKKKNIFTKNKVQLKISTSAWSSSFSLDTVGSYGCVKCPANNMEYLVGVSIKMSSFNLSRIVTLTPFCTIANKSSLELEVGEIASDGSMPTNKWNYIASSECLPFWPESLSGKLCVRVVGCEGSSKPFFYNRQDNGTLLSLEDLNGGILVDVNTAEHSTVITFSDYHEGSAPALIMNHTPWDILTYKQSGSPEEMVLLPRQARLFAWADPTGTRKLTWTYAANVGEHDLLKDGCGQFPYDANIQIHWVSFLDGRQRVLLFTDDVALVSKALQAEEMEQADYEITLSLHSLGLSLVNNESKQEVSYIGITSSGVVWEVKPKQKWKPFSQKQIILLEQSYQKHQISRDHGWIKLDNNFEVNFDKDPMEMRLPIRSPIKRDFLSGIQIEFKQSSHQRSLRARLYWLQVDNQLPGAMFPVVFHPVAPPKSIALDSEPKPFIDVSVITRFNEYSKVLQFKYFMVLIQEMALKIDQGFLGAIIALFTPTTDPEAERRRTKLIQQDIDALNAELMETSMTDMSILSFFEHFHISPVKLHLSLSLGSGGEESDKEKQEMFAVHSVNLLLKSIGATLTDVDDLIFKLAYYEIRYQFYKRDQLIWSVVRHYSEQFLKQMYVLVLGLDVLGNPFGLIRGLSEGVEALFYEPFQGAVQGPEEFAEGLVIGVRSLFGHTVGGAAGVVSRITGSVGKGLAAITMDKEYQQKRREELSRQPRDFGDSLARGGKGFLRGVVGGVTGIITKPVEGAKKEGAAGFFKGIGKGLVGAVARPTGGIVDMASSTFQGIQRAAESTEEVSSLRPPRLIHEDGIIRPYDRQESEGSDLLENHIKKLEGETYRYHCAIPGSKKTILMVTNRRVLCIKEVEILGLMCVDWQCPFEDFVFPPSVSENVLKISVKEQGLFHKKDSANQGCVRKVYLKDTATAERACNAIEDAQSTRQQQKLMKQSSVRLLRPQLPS
Chain of UniProt Q9UN37 (Q9UN37 whole entry, looked up): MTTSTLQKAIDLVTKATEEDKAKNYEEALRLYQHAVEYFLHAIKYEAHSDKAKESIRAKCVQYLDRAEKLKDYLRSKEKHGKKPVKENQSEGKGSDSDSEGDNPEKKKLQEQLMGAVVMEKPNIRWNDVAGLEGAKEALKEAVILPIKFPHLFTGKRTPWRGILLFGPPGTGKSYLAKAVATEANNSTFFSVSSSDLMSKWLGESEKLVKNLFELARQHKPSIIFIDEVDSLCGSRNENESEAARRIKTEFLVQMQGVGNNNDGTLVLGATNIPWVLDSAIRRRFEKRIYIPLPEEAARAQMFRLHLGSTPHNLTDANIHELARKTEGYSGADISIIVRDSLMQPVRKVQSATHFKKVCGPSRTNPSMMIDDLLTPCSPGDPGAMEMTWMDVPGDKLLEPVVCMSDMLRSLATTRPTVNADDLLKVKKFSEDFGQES
Chain of UniProt Q9UKW4 (Q9UKW4 whole entry, looked up): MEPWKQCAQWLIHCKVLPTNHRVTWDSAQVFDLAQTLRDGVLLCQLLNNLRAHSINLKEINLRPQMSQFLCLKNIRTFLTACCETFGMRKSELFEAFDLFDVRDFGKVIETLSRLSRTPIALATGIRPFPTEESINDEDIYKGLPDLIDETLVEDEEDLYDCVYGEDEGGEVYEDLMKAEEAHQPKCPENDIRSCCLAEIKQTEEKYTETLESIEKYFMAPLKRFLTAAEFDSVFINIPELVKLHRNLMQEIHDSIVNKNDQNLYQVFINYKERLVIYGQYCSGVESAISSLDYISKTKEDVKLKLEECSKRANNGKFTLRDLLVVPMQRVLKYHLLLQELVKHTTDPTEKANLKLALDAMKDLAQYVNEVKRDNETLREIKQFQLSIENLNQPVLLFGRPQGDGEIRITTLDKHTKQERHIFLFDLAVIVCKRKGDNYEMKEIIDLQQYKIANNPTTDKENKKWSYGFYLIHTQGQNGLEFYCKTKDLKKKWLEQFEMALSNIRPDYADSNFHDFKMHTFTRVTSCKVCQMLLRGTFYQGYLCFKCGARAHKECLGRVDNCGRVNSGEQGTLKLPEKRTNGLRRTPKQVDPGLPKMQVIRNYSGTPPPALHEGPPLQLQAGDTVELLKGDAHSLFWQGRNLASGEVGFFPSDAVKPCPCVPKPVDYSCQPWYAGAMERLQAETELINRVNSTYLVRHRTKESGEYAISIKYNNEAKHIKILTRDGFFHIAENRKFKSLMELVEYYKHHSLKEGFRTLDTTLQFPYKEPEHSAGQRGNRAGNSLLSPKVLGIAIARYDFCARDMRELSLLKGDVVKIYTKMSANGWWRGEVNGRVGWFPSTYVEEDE

What follows are targets tested with C1=CC=C(C=C1)[C@H](COC2=CC3=C(C=C2)NC(=O)N3)NC(=O)C4=CC=CN(C4=O)CC5=CC(=C(C=C5)F)F (assay: log2 fold change, soluble protein after heating vs DMSO (PISA); higher = thermal stabilisation; K562 lysate, 10 uM; active = over 0.2 and 3.5 SD of the protein, either way, in both replicates (recomputed)).
Summary of the method: (§1)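 Pellets of K562 cells were dounce-homogenised in PBS pH 7.4 with 1 mM MgCl2, and the crude extract was held at 1 mg/mL protein for a 30 min treatment with 10 μM compound. Aliquots were heated for 3 min over 48°C-58°C and pooled before NP-40 was added to 0.5% at 4°C. The supernatant from 21,000xg for 90 min was quantified by TMTpro 16plex LC-MS/MS with channel sums equalised. Values are reported from duplicates as log-two fold change in thermal stability relative to solvent controls.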
For ZDHHC18 (UniProt Q9NUE0), the log2 fold change was 0.103 (inactive). In the case of WRB (UniProt O00258), the log2 fold change is reported as 0.018 (inactive). WDR62 isoform 4 (UniProt O43379) was tested, and the log2 fold change was 0.026 (inactive). In the case of WDR91 (UniProt A4D1P6), the log2 fold change is reported as -0.009 (inactive). For UQCRC2 (UniProt P22695), the log2 fold change was 0.003 (inactive). For WDR3 (UniProt Q9UNX4), the log2 fold change was 0.039 (inactive). For YDJC (UniProt A8MPS7), the log2 fold change was 0.001 (inactive). For WIPI2 (UniProt Q9Y4P8), the log2 fold change was 0.03 (inactive). VAV3 isoform 4 (UniProt Q9UKW4) was tested, and the log2 fold change was 0.089 (inactive). In the case of VPS13C (UniProt Q709C8), the log2 fold change is reported as -0.111 (inactive). For VPS37B (UniProt Q9H9H4), the log2 fold change was 0.028 (inactive). For VAC14 (UniProt Q08AM6), the log2 fold change was -0.008 (inactive). For WDR7 (UniProt Q9Y4E6), the log2 fold change was 0.055 (inactive). For VPS35L (UniProt Q7Z3J2), the log2 fold change was 0.013 (inactive). In the case of VPS54 (UniProt Q9P1Q0), the log2 fold change is reported as -0.157 (inactive). YRDC (UniProt Q86U90) was tested, and the log2 fold change was -0.009 (inactive). For UXT isoform 2 (UniProt Q9UBK9), the log2 fold change was 0.033 (inactive). For ZC3HC1 (UniProt Q86WB0), the log2 fold change was 0.002 (inactive). For UPF3B (UniProt Q9BZI7), the log2 fold change was 0.031 (inactive). YLPM1 (UniProt P49750) was tested, and the log2 fold change was -0.029 (inactive). For ULK3 isoform 4 (UniProt Q6PHR2), the log2 fold change was -0.015 (inactive). YES1 (UniProt P07947) was tested, and the log2 fold change was -0.068 (inactive). UQCC2 (UniProt Q9BRT2) was tested, and the log2 fold change was 0.008 (inactive). ZMAT2 (UniProt Q96NC0) was tested, and the log2 fold change was 0.037 (inactive). For YTHDF3 (UniProt Q7Z739), the log2 fold change was -0.111 (inactive). For VPS4A (UniProt Q9UN37), the log2 fold change was -0.056 (inactive). USE1 (UniProt Q9NZ43) was tested, and the log2 fold change was 0.006 (inactive). In the case of WDR24 (UniProt Q96S15), the log2 fold change is reported as -0.066 (inactive). In the case of ZNF217 (UniProt O75362), the log2 fold change is reported as -0.037 (inactive). For USP10 isoform 2 (UniProt Q14694), the log2 fold change was -0.038 (inactive). For USP48 isoform 8 (UniProt Q86UV5), the log2 fold change was 0.006 (inactive).

Each target was assayed with CC1=C(SC2=C1C(=N[C@H](C3=NN=C(N32)C)CC(=O)N)C4=CC=C(C=C4)Cl)C in the same assay as above.
Summary of the method: as §1
ZDHHC18 (UniProt Q9NUE0) was tested, and the log2 fold change was 0.115 (inactive). For WRB (UniProt O00258), the log2 fold change was -0.021 (inactive). WDR62 isoform 4 (UniProt O43379) was tested, and the log2 fold change was -0.004 (inactive). WDR91 (UniProt A4D1P6) was tested, and the log2 fold change was 0.027 (inactive). With UQCRC2 (UniProt P22695) the log2 fold change was 0.037 (inactive). With WDR3 (UniProt Q9UNX4) the log2 fold change was -0.026 (inactive). With YDJC (UniProt A8MPS7) the log2 fold change was -0.012 (inactive). For WIPI2 (UniProt Q9Y4P8), the log2 fold change was -0.033 (inactive). For VAV3 isoform 4 (UniProt Q9UKW4), the log2 fold change was -0.012 (inactive). VPS13C (UniProt Q709C8) was tested, and the log2 fold change was -0.002 (inactive). In the case of VPS37B (UniProt Q9H9H4), the log2 fold change is reported as 0.039 (inactive). With VAC14 (UniProt Q08AM6) the log2 fold change was -0.008 (inactive). For WDR7 (UniProt Q9Y4E6), the log2 fold change was 0.011 (inactive). In the case of VPS35L (UniProt Q7Z3J2), the log2 fold change is reported as 0.004 (inactive). VPS54 (UniProt Q9P1Q0) was tested, and the log2 fold change was 0.136 (inactive). YRDC (UniProt Q86U90) was tested, and the log2 fold change was 0.02 (inactive). In the case of UXT isoform 2 (UniProt Q9UBK9), the log2 fold change is reported as 0.026 (inactive). For ZC3HC1 (UniProt Q86WB0), the log2 fold change was 0.045 (inactive). UPF3B (UniProt Q9BZI7) was tested, and the log2 fold change was -0.008 (inactive). In the case of YLPM1 (UniProt P49750), the log2 fold change is reported as -0.04 (inactive). ULK3 isoform 4 (UniProt Q6PHR2) was tested, and the log2 fold change was 0.043 (inactive). In the case of YES1 (UniProt P07947), the log2 fold change is reported as -0.099 (inactive). In the case of UQCC2 (UniProt Q9BRT2), the log2 fold change is reported as 0.019 (inactive). In the case of ZMAT2 (UniProt Q96NC0), the log2 fold change is reported as -0.01 (inactive). In the case of YTHDF3 (UniProt Q7Z739), the log2 fold change is reported as 0.021 (inactive). With VPS4A (UniProt Q9UN37) the log2 fold change was 0.034 (inactive). For USE1 (UniProt Q9NZ43), the log2 fold change was 0.008 (inactive). With WDR24 (UniProt Q96S15) the log2 fold change was -0.475 (active). In the case of ZNF217 (UniProt O75362), the log2 fold change is reported as 0.075 (inactive). USP10 isoform 2 (UniProt Q14694) was tested, and the log2 fold change was 0.029 (inactive). For USP48 isoform 8 (UniProt Q86UV5), the log2 fold change was -0.016 (inactive).
